bovine MsrA act: bovine MsrA enzyme activators, primary screen, biochemical, absorbance, HTS; 360,000 compounds, 0.3% hits; AID 602163, 2012; activation, % at 10.6 µM; purified bovine MsrA, absorbance read-out; in the data active = activation above about 7.5%;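 note: 0% = vehicle and 100% = reference activator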
MsrA inhibitor: bovine MsrA enzyme inhibitors, primary screen, biochemical, absorbance, HTS; Methionine sulfoxide reductase A (Bos taurus); inhibition, % at 15.5 µM; AID 651718, 2012; purified bovine MsrA, absorbance read-out; 360,000 compounds, 0.75% hits; in the data active = inhibition above about 4.5%;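 note: 0% = vehicle wells with enzyme and 100% = reference inhibitor wells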
NadD inh: inhibitors of S. aureus NadD, primary screen, biochemical, colorimetric, uHTS | purified NadD enzyme, colorimetric absorbance read-out | inhibition, % at 20 µM | 360,000 compounds, 0.78% hits | AID 602399, 2012; in the data active = inhibition above about 26%
rCAG RNA binder: binders of r(CAG) RNA repeats, primary screen, biochemical, fluorescence | r(CAG) RNA repeat, TO-PRO-1 dye displacement fluorescence | inhibition, % at 3 µM | 370,000 compounds, 1.3% hits | AID 651821, 2012;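 active = inhibition above the plate cutoff, the mean of all test compounds on that plate plus 3 SD, cut at about 35% in these data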;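 note: 0% = DMSO alone and 100% = 100 µM mitoxantrone as full dye displacement; higher means more dye released from RNA so lower well fluorescence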
Starred values were filed as active, the others as inactive; nt = no result shown. In the library only some 2.7% were active in any assay of this set; here they are far more common.

SMILES | bovine MsrA act | MsrA inhibitor | NadD inh | rCAG RNA binder
O=C(CCSc1nc2ccccc2s1)N/N=C/c1c(O)ccc2ccccc12 | -2 | 3 | 30* | 7
Cn1c(C(C#N)C(=O)Cc2cccc3ccccc23)nc2ccccc21 (centres undefined) | -11 | 1 | 3 | 7
COc1cc(C(=O)N/C(=C\c2cn(C)c3ccccc23)C(=O)NCCCO)cc(OC)c1OC | -10 | 4.7* | 0 | 0
CC(=O)NC(CC(=O)Oc1ccc(C)cc1Br)c1ccccc1 (centres undefined) | 1 | -1 | -4 | -5
C=CC(=O)Nc1cccc(Oc2ccnc3[nH]ccc23)c1 | -7 | nt | 59* | nt
COc1ccc2c(CC(=O)Nc3ccccc3OC)coc2c1 | -3 | -1 | 1 | 0
O=C(O)CCN1C(=O)/C(=C/c2cn(-c3ccccc3)nc2-c2cccs2)SC1=S | -4 | 2 | 31* | 31
CCn1c(N)c(C(=O)NCC2CCCO2)sc1=S (centres undefined) | -3 | 3 | 5 | -1
COc1ccc(NC2=Nc3ccccc3N3C2=Nc2c(c(C)nn2-c2ccc(C)cc2)C3c2cccnc2)cc1 (centres undefined) | 0 | 0 | 17 | 5
CC(C)(C)NC(=O)C(c1ccc(-c2ccccc2)cc1)n1c(=O)c(-c2ccco2)nc2ccccc21 (centres undefined) | nt | 0 | nt | 37*
Cc1onc(-c2ccc(Cl)cc2)c1-c1ccnc(SCC(=O)Nc2cc(Cl)cc(Cl)c2)n1 | -2 | 1 | 9 | 7
CS(=O)(=O)C1=NSC2=NC(=O)/C(=C\c3ccc(OS(=O)(=O)c4ccccc4)cc3)C(=N)N21 | -7 | 0 | 6 | 30
Cc1ccc(C)c(N2CCN(S(=O)(=O)c3c(C)[nH]c(C)c3C(=O)N3CCCCC3)CC2)c1 | -2 | -1 | 1 | -3
O=C(CSc1nnc(CNC(=O)c2ccccc2)o1)NCc1ccccc1Cl | -4 | 0 | 2 | -3
Cc1cccc(NC(=O)CSc2nnc(-c3ccco3)c(-c3ccco3)n2)c1C | -13 | nt | 17 | nt
Cc1c(N2C(=O)/C(=C\c3cccc4ccccc34)SC2=S)c(=O)n(-c2ccccc2)n1C | -10 | 0 | 42* | 3
CN1C=C/C(=C\c2cc[n+](C)c3ccccc23)c2ccccc21 | 5 | 48* | 1 | 16
C/C(CC(=O)Nc1ccc(Cl)c(C(F)(F)F)c1)=N\NC(=O)c1cccc(O)c1 | -5 | 1 | -2 | 4
Cc1ccc(N=Nc2ccc(O)c(P(=O)(c3ccccc3)c3ccccc3)c2)cc1 | 0 | 0 | 34* | 7
CCOC(=O)c1cc(-c2ccccc2)sc1NC(=O)COC(=O)c1ccc(Cl)c(S(N)(=O)=O)c1 | -2 | nt | 42* | nt
Cc1ccccc1-n1nc2c(c1NC(=O)c1ccc(Br)o1)CSC2 | -11 | nt | 50* | nt
Cc1cccc(C)c1NC(=O)C(c1ccc(-c2ccccc2)cc1)n1c(=O)c(-c2ccco2)nc2ccccc21 (centres undefined) | nt | -1 | nt | 41*
COc1ccc(Cc2nnc(SCC(=O)Nc3c(C)cccc3C)[nH]c2=O)cc1 | -3 | 0 | -5 | 8
O=C(CCN1C(=O)/C(=C/c2ccccc2Cl)SC1=S)NC1C=CS(=O)(=O)C1 (centres undefined) | -1 | 2 | 37* | 4
CC(Oc1ccc([N+](=O)[O-])cc1)C(=O)NCCCN1CCOCC1 (centres undefined) | -9 | 1 | -3 | 1
SMILES | bovine MsrA act | MsrA inhibitor | NadD inh | rCAG RNA binder
CC(C)(C)NC(=O)C(c1cccc2ccccc12)n1c(=O)c(-c2ccco2)nc2ccccc21 (centres undefined) | nt | 0 | nt | 44*
O=C(Cc1ccc(Cl)c(Cl)c1)Nc1ccc(S(=O)(=O)Nc2ccon2)cc1 | nt | nt | nt | 30
COc1ccc2[nH]c3c(c2c1)CCN1C(=O)N([C@@H](C)C(=O)NCCc2ccc(F)cc2)C(=O)[C@]31C | -4 | 0 | -3 | 0
CCc1ccc(/C=N/NC(=O)c2cc(-c3ccccc3OC)nc3ccccc23)s1 | -2 | 2 | 28 | 16
COC(=O)C(=CC(=CN(C)C)C=C(C(=O)OC)C(=O)OC)C(=O)OC | -5 | 4.5* | -2 | -2
COC(=O)C1=C(C)NC(=O)/C1=C\c1cc(C)n(-c2cc(C)cc(C)c2)c1C | 1 | 1 | 32* | 16
